# TcdB GH inh = TcdB glycohydrolase inhibition | 0.24% of 350,000 active | TcdB glycohydrolase enzymatic assay, plate reader | P18177 | inhibition, % at 9.99 µM | AID 652162; in the data active = inhibition above about 10%
# DUSP3 inh = DUSP3 (human) phosphatase inhibition; P51452; recombinant VHR phosphatase, pNPP absorbance; inhibition, % at 13.3 µM; 0.52% of 290,000 active; AID 1654; in the data active = inhibition above about 50%
# Target sequence (P51452 whole entry, looked up): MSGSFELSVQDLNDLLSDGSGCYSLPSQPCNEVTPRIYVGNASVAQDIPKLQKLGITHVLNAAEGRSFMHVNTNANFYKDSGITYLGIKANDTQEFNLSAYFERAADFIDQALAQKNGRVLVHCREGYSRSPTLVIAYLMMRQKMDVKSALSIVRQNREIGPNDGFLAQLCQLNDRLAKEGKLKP
# Y pestis TopoI = Y. pestis Topo-I inhibition via cleavage products; AID 504884; Y. pestis Topo-I cleavage product accumulation, plate reader; activity, % at 10 µM; 0.064% of 360,000 active; in the data active = activity above about 50%, passing the limit was not always enough
# BH1578 lux ind = induces V. cholerae light production without autoinducers; V. cholerae BH1578 lux reporter, luminescence, 6 h; activation, % at 18.7 µM; 0.16% of 350,000 active; in the data active = activation mostly above about 9.7%, no sharp cut-off
# Mtb BioA inh = inhibitors of Mycobacterium tuberculosis BioA enzyme; purified M. tuberculosis BioA enzyme, plate reader; AID 602481; 0.096% of 360,000 active; inhibition, % at 9.99 µM; in the data active = inhibition above about 40%
# PfHsp40 yeast = restores yeast growth despite PfHsp40 toxicity. AID 504582. S. cerevisiae expressing PfHsp40, growth rescue, ATP luminescence. 0.68% of 340,000 active. growth rescue, % at 12.5 µM; in the data active = growth rescue above about 28%, passing the limit was not always enough;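 also: yeast W303a lacking pdr1 and pdr3 grown in galactose medium; growth measured after three days at 30 °C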
# * hit, by the source's call; i = inactive; . = not tested or not shown. Compounds with a hit are over-represented: about 1.2% of the library has one in this group of screens.
SMILES,TcdB GH inh,DUSP3 inh,Y pestis TopoI,BH1578 lux ind,Mtb BioA inh,PfHsp40 yeast
CNC(=O)COC(=O)c1ccccc1NC(=O)c1ccco1,1,-5,7,-2,5,22
C=CCN1C(=O)c2ccc(C(=O)N(C)CC(=O)Nc3ccccc3Cl)cc2C1=O,-1,.,-1,-1,.,-1
COc1cc2c(cc1OC)CN(C(=O)c1ccc([N+](=O)[O-])o1)CC2,-1,8,2,0,.,63*
O=S(=O)(Nc1cccnc1)c1cccc(C(F)(F)F)c1,.,-4,-6,i,.,-1
Cc1ccccc1OC(C)C(=O)Nc1ccc2c(c1)OCO2 (stereo not drawn),0,18,-4,i,1,0
COc1ccc(/C=C2\SC(=S)N(CCC(=O)Nc3ccc(C(=O)O)cc3)C2=O)cc1OC,.,57*,-1,-8,-2,-1
C=CCc1cccc(/C=N/NC(=O)c2ccccc2OC)c1O,0,8,-2,2,.,50*
Cc1cccc(CN2CCSCC2)c1,0,-2,0,i,-1,-1
COc1ccc(-n2nc(C(=O)Nc3ccc(OC)c(OC)c3)c3c4ccccc4n(C)c3c2=O)cc1,.,76,-1,2,-2,-1
C=CCN(CC(=O)NCc1ccc(F)cc1)C(=O)c1csnn1,.,12,5,0,0,0
C/C(=N\NC(=O)CN1CCCCC1)c1ccccc1O,5,53*,3,-1,-1,-1
CC(C)(C)c1cc(Cl)c(O)c(NC(=S)NC(=O)c2cccnc2)c1,10*,10,-11,i,.,2
Cc1cc(C(=O)Nc2nc(-c3ccccn3)cs2)ccc1[N+](=O)[O-],4,20,1,0,.,73*
N#Cc1nc(-c2ccc(F)cc2)oc1N1CCN(C(=O)c2ccco2)CC1,1,28,-12,i,-5,1
CC(=O)Nc1ccc(C2(c3ccc(NC(C)=O)cc3)NC(=O)c3ccccc32)cc1,-2,6,-6,0,6,0
Cc1ccc(S(=O)(=O)N2CC(CBr)=CCC2c2ccccc2)cc1 (stereo not drawn),16*,.,.,.,.,.
CCN1CCN(C(=O)COc2ccc(S(=O)(=O)N3CCOCC3)cc2C)CC1,0,54*,1,-6,-1,0
OCCC#Cc1c(-c2ccsc2)sc2ccccc12,1,9,5,-1,-1,56*
CC(C)OC(=O)CCC(=O)Nc1nc2ccccc2s1,1,52*,6,0,-1,0
COc1ccc(NC(=O)CN(C)C(=O)c2cccc(NS(=O)(=O)c3ccc(Br)cc3)c2)cc1,16*,.,25,-1,.,-1
CC(=O)C1=CCC(c2ccc(Br)cc2)N(S(=O)(=O)c2ccc(C)cc2)C1 (stereo not drawn),3,.,.,.,0,.
CCCCC(=O)Nc1ccc(N2CCN(c3ccc(F)cc3)CC2)cc1,-1,-6,-2,1,-1,0
COc1ccccc1C(=O)NNC(=O)c1nn(Cc2ccccc2)c(=O)c2ccccc12,0,22,11,-1,.,2
CSc1ccc(S(=O)(=O)NC2CCCCCC2)cc1,.,-18,24,i,1,67*
COc1cc2c(cc1OC)C(C)N(C(=O)c1sccc1C)CC2 (stereo not drawn),2,52*,1,-3,3,0
CCOC(=O)c1sc2ccc(S(=O)(=O)N3CCCCC3)cc2c1N,.,7,3,-12,0,0
CCc1ccc(C(=O)COC(=O)CNC(=O)c2ccc(N3C(=O)c4ccccc4C3=O)cc2)cc1,.,-8,11,i,-4,1
O=C(NCCC(=O)N1CCN(c2ccccc2O)CC1)c1ccc(Br)cc1,2,.,20,i,0,301*
COc1ccc(CCNC(=O)[C@@H](NC(=O)N2CCn3c2nc2ccccc23)C(C)C)cc1OC,3,20,7,i,1,-1
NC(=O)N/N=C/c1cn(CC(=O)Nc2ccc(F)cc2)c2ccccc12,1,12,-11,i,0,.

# Assay outcomes (PubChem)
